Growth data for 9 compounds are collected here from PubChem BioAssay (NCI).

Assay in all cases: NCI-60 one-dose screen, 48 h (100 = growth as untreated, 0 = no growth, -100 = all killed)
The test system of one test is HCT-15 colon. Particulars: 10 µM unless noted.
The subject of another test is HT29 colon. The conditions noted are these: 10 µM unless noted.
The next test concerns SNB-75 CNS. The conditions noted are these: 10 µM unless noted.
The next test has as its system SNB-19 CNS. The conditions noted are these: 10 µM unless noted.
The subject of the next test is U251 CNS. Particulars: 10 µM unless noted.
Another test relates to PC-3 prostate. The conditions noted are these: 10 µM unless noted.
A further test deals with UACC-62 melanoma. Particulars: 10 µM unless noted.
A further test deals with SK-MEL-28 melanoma. The conditions noted are these: 10 µM unless noted.
A further test relates to EKVX NSCLC. The conditions noted are these: 10 µM unless noted.
The test system of a further test is SN12C renal. Particulars: 10 µM unless noted.
The test system of the next test is UO-31 renal. Particulars: 10 µM unless noted.
A further test relates to TK-10 renal. The conditions noted are these: 10 µM unless noted.
The test system of another test is ACHN renal. Particulars: 10 µM unless noted.
A further test concerns CAKI-1 renal. Particulars: 10 µM unless noted.
In the next test the test system is A498 renal. The conditions noted are these: 10 µM unless noted.
The next test relates to CCRF-CEM leukemia. Particulars: 10 µM unless noted.
The test system of another test is MOLT-4 leukemia. The conditions noted are these: 10 µM unless noted.
Another test deals with SK-MEL-5 melanoma. The conditions noted are these: 10 µM unless noted.
For another test, the system named is LOX IMVI melanoma. The conditions noted are these: 10 µM.
The test system of the next test is SK-MEL-2 melanoma. The conditions noted are these: 10 µM unless noted.

This is part of a sample that, as a whole, favours compounds with a hit. Of some 83,000 tested, about 20% had one in any assay.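 Results are percent growth after 48 hours of single-concentration exposure. 100 means growth as in untreated cells, lower positive values show inhibition; negative values down to -100 show cell death.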 A number with no mark means an inactive call. The source made the active and inactive calls. Rule for the calls: active = growth percent below 10; inactive = the rest.

Turning to `O=C(Cc1ccccc1)C(F)(F)F`, the growth was 107% in the test with HCT-15 colon; 112% in the test with HT29 colon; 92.4% in the test on SNB-75 CNS; 109% with SNB-19 CNS; 97.8% with U251 CNS; 96.3% in the test on PC-3 prostate. Also, the growth in the test with UACC-62 melanoma was 104%; in the test on SK-MEL-28 melanoma it was 99.2%; with EKVX NSCLC, 99.1%; in the test on SN12C renal, 103%; with UO-31 renal it was 93.7%; with TK-10 renal it was 103%. For the same compound, the growth was 106% in the test on ACHN renal; 89.8% in the test on CAKI-1 renal; 102% in the test on A498 renal; 98.4% in the test with CCRF-CEM leukemia; 82.7% in the test on MOLT-4 leukemia.

`CCc1oc2ccccc2c1C(=O)c1cc(Br)c(O)c(Br)c1`: the growth in the test on HCT-15 colon was 62.5%; in the test on HT29 colon, 89.3%; with SNB-75 CNS, 53.7%; in the test with SNB-19 CNS, 78.4%; in the test on PC-3 prostate, 65.5%; in the test on SK-MEL-5 melanoma, 46.1%. Moreover, the growth was 38.9% in the test on UACC-62 melanoma; 62.3% in the test with LOX IMVI melanoma; 63.9% with SK-MEL-28 melanoma; 59.6% in the test on SK-MEL-2 melanoma; 73.6% in the test with EKVX NSCLC; 78.4% with SN12C renal. For the same compound, the growth in the test on UO-31 renal is 84.3%; with TK-10 renal it was 125%; in the test on ACHN renal, 84.2%; in the test with CAKI-1 renal, 63.6%; in the test with A498 renal it was 67.2%; with CCRF-CEM leukemia, 41.8%. Besides, the growth in the test on MOLT-4 leukemia was 83.9%.

With `O=C(Nc1ccc(Cl)c(Cl)c1)Nc1ccccc1O`, the growth in the test on HCT-15 colon is 78.5%; in the test with HT29 colon, 112%; in the test with SNB-75 CNS it was 67%; with SNB-19 CNS, 85.8%; with PC-3 prostate, 38.1%; in the test on SK-MEL-5 melanoma, 74.5%. Moreover, the growth with UACC-62 melanoma was 42.8%; in the test with LOX IMVI melanoma, 70.4%; in the test on SK-MEL-28 melanoma it was 107%; in the test with SK-MEL-2 melanoma, 77%; in the test with EKVX NSCLC, 80.4%; in the test with SN12C renal it was 76.4%. The growth in the test on UO-31 renal was 55.8%; in the test with TK-10 renal it was 116%; in the test on ACHN renal, 76.5%; in the test with A498 renal, 106%; in the test with CCRF-CEM leukemia it was 37.1%; with MOLT-4 leukemia, 61.1%.

For the compound `CCOC(=O)c1c(C)[nH]c2ccc(O)cc12`, the growth in the test with HCT-15 colon was 109%; with HT29 colon, 96.3%; in the test on SNB-75 CNS, 100%; with SNB-19 CNS, 101%; in the test on U251 CNS, 97.3%; in the test with PC-3 prostate, 93.2%. The growth in the test on SK-MEL-5 melanoma is 101%; with LOX IMVI melanoma, 97.1%; with SK-MEL-28 melanoma, 120%; in the test on SK-MEL-2 melanoma it was 97.9%; with EKVX NSCLC it was 98.3%; in the test on SN12C renal it was 98.9%. The growth is 72.3% in the test with UO-31 renal; 128% in the test with TK-10 renal; 110% in the test on ACHN renal; 97.8% in the test on CAKI-1 renal; 111% with A498 renal; 77.5% in the test with CCRF-CEM leukemia. The growth in the test on MOLT-4 leukemia was 105%.

As for `CCCCN(CCCC)CCCCCCCCCCO`, the growth with HCT-15 colon was 94.3%; in the test on HT29 colon, 89.2%; with SNB-75 CNS, 101%; in the test on SNB-19 CNS it was 110%; in the test on PC-3 prostate it was 115%; with SK-MEL-5 melanoma, 103%. The growth in the test with UACC-62 melanoma is 114%; in the test with LOX IMVI melanoma it was 95.2%; with SK-MEL-28 melanoma it was 112%; in the test on SK-MEL-2 melanoma it was 86.9%; with SN12C renal, 107%; with UO-31 renal, 81.3%. The growth with ACHN renal was 97.1%; in the test on CAKI-1 renal, 105%; with A498 renal, 123%; with CCRF-CEM leukemia it was 98%; in the test on MOLT-4 leukemia it was 83%.

For `CCc1cccc(CC)c1N1C(=O)C=CC1=O`, the growth in the test with HCT-15 colon was 104%; in the test on HT29 colon, 113%; with SNB-75 CNS it was 93.8%; in the test on SNB-19 CNS, 105%; with PC-3 prostate it was 110%; with SK-MEL-5 melanoma it was 98.1%. Besides, the growth with UACC-62 melanoma was 112%; in the test on SK-MEL-28 melanoma, 119%; in the test on SK-MEL-2 melanoma, 107%; with EKVX NSCLC, 113%; with SN12C renal it was 129%; in the test with UO-31 renal, 90.3%. Also, the growth is 104% in the test on TK-10 renal; 102% with ACHN renal; 100% in the test on A498 renal; 17% in the test on CCRF-CEM leukemia; -10% (active) in the test with MOLT-4 leukemia.

For `O=C1c2ccccc2C(=O)c2c(O)c(Cl)cc(O)c21`, the growth with HCT-15 colon is 81.9%; in the test with HT29 colon, 39%; with SNB-75 CNS, 96%; in the test with SNB-19 CNS, 93.1%; with PC-3 prostate, 77%; with SK-MEL-5 melanoma it was 108%. In addition, the growth in the test with UACC-62 melanoma is 81.3%; in the test with SK-MEL-28 melanoma, 103%; in the test on SK-MEL-2 melanoma, 124%; in the test with EKVX NSCLC, 98.3%; in the test on SN12C renal, 96.5%; in the test with UO-31 renal, 79.8%. Further, the growth in the test on ACHN renal is 92.1%; in the test with CAKI-1 renal, 95.1%; in the test with A498 renal, 91%; in the test with CCRF-CEM leukemia it was 64.3%; with MOLT-4 leukemia, 75.9%.

Turning to `COc1ccc(C(Cn2ccnc2)Sc2ccc(Cl)c(Cl)c2)cc1` (stereo not drawn), the growth in the test on HCT-15 colon was 79.7%; in the test on HT29 colon, 59.6%; in the test on SNB-75 CNS, 89.2%; with SNB-19 CNS it was 98.6%; in the test with PC-3 prostate it was 63.1%; with SK-MEL-5 melanoma, 66.5%. In addition, the growth in the test on UACC-62 melanoma was 77.6%; with SK-MEL-28 melanoma it was 85.3%; in the test on SK-MEL-2 melanoma, 104%; with SN12C renal it was 88.6%; in the test with UO-31 renal it was 45.2%; with TK-10 renal, 96.7%. Further, the growth in the test on ACHN renal is 83.4%; in the test with CAKI-1 renal, 62.3%; with A498 renal it was 67.8%; with CCRF-CEM leukemia, 79.3%; in the test with MOLT-4 leukemia, 64.1%.

For `COc1cc(OC)c(/C=C/c2c3ccccc3cc[n+]2C)c(OC)c1`, the growth is 97.9% in the test with HCT-15 colon; 1.89% (active) in the test with HT29 colon; 12.3% in the test on SNB-75 CNS; 35.8% in the test with SNB-19 CNS; 19.2% in the test with PC-3 prostate; -14% (active) in the test with SK-MEL-5 melanoma. The growth in the test on UACC-62 melanoma was 15.7%; in the test on SK-MEL-28 melanoma it was 30.1%; with SK-MEL-2 melanoma it was 20.4%; with SN12C renal, 14.2%; with UO-31 renal, 75.5%; in the test on TK-10 renal, 42.1%. In addition, the growth in the test on ACHN renal is 71.5%; in the test on CAKI-1 renal, 67.8%; with A498 renal it was 36.6%; with CCRF-CEM leukemia, 18.2%; in the test with MOLT-4 leukemia, 14.7%.
